Results taken from PubChem BioAssay (NCATS).
Results filed as inconclusive are left out. Where a call stands in place of a potency, no number is given. Active and inactive are the calls of the source. Calls follow the shape of the dose curve; as a rule, active = well fitted inhibition curve with a large enough effect; inconclusive = small, poorly fitted or top-dose-only effect; inactive = flat fitted curve, though single readings scatter.

Assay: qHTS for Inhibitors of Plasmodium falciparum (7G8) proliferation (AID 504316); also: nearly all actives have a fitted effect of over 65% in size
Conditions: P. falciparum 7G8 in erythrocytes, SYBR Green DNA, 72 h; series mostly up to 6.7 µM
Procedure, shortened: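 Erythrocytes infected with P. falciparum line (0.3% parasitemia, 2.5% hematocrit final) incubated with compounds 72 h at 37 °C, 5% CO2; SYBR Green lysis buffer added, fluorescence read next day. Normalized to 0.29 uM artemisinin and DMSO.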
Potency is read from the fitted curve at half-maximal effect.

Row | Compound | Potency
1 | CC(CCN1CCCc2nc(C)c(C)cc21)=NO[C@H](C)c1cn([C@@H]2COC[C@@H]2O)nn1 | inactive
2 | CCN1C(=O)N[C@@H](CCc2ccccc2)C(C(=O)OC)=C1C | inactive
3 | COC(=O)N1C2=C(c3ccccc3[C@@H]1CC(=O)Nc1ccc3cc4ccccc4cc3c1)[C@@H]1C(=O)N(c3ccccc3)C(=O)[C@@H]1[C@H](C)C2 | 1900 nM (active)
4 | CC1(OC(=O)CCc2ccccc2)C(=O)C=C2C=C(c3ccc(C#N)cc3)N(CCN3CCOCC3)C=C2C1=O (stereo not given) | inactive
5 | CCN1C(=O)N[C@@H](c2ccc(Br)cc2)C(C(C)=O)=C1C | inactive
6 | CCN1C(=O)N[C@@H](c2ccco2)C(C(=O)OC)=C1C | inactive
7 | COC(=O)CCCC1=CC2=C(c3ccccc3)C(=O)C(C)(OC(=O)C3CCCC3)C(=O)C2=CN1CC1CC1 (stereo not given) | inactive
8 | COC(=O)[C@@H]1[C@@H](C)N(Cc2ccccc2)C(=O)N[C@H]1c1ccccc1 | inactive
9 | CCCCC1=CC2=CC(=O)C(C)(OC(=O)CC)C(=O)C2=CN1CCCOC(C)C (stereo not given) | inactive
10 | COC(=O)[C@@H]1[C@H](CCc2ccccc2)NC(=O)N(Cc2ccccc2)[C@H]1C | inactive
11 | CCOC(=O)CN1C(=O)N[C@@H](c2ccccc2)[C@H](C(=O)OC)[C@H]1C | inactive
12 | CCC(=O)OC1(C)C(=O)C=C2C=C(CCCCNC(=O)OC(C)(C)C)OC=C2C1=O (stereo not given) | inactive
13 | COC(=O)C1=C(C(=O)OC)[C@@H]2N(C)c3ccccc3[C@@]23C[C@@H](C(=O)OC)N(C(=O)CC(C)C)C3=N1 | inactive
14 | C=C(C(C)=O)C(O)C=Cc1ccco1 (stereo not given) | inactive
15 | COC(=O)CCC(=O)OC1(C)C(=O)C=C2C=C(C3CC3)N(Cc3ccccc3)C=C2C1=O (stereo not given) | inactive
16 | CCN1C(=O)N[C@@H](c2cccc(C(F)(F)F)c2)C(C(C)=O)=C1C | inactive
17 | C=CCN1C=C2C(=O)C(C)(OC(=O)C3CCCC3)C(=O)C(c3ccccc3)=C2C=C1CCCC(=O)OC (stereo not given) | inactive
18 | CC(=O)Nc1ccc(S(=O)(=O)N2CCc3nc(COc4ccccc4)c4c(c3C2)CO[C@@H](C)C4)cc1 | inactive
19 | COC(=O)C1=C(C(=O)OC)[C@@H]2N(C)c3ccccc3[C@@]23C[C@@H](C(=O)OC)N(C(=O)COCc2ccccc2)C3=N1 | inactive
20 | COC(=O)CCCC1=CC2=C(c3ccccc3)C(=O)C(C)(OC(=O)C3CCCC3)C(=O)C2=CN1C1CC1 (stereo not given) | inactive

Row | Compound | Potency
21 | COC/C=C/C1=CC2=CC(=O)C(C)(OC(=O)c3cnc4ccccc4n3)C(=O)C2=CN1Cc1ccc(OC)cc1 (stereo not given) | inactive
22 | COC(=O)CCCC1=CC2=CC(=O)C(C)(OC(=O)c3cccs3)C(=O)C2=CN1c1cccc(C#N)c1 (stereo not given) | inactive
23 | CCCCC1=CC2=C(c3ccco3)C(=O)C(C)(OC(=O)c3ccc(OC)cc3)C(=O)C2=CN1CCCCO (stereo not given) | inactive
24 | COC(=O)C1=C(C)N(Cc2ccccc2)C(=O)N[C@H]1c1cccc(F)c1 | inactive
25 | CCN1C(=O)N[C@@H](c2ccccc2)[C@H](C(C)=O)[C@H]1C | inactive
26 | C=CCOC(=O)N[C@H](C(C(=O)OC)=C(C)NCc1ccccc1)c1cccc(F)c1 | inactive
27 | C=CCOC(=O)N[C@@H](c1ccc(Br)cc1)C(C(C)=O)C(C)=O | inactive
28 | CCN1C(=O)N[C@@H](c2ccccc2)C(C(=O)OC)=C1C | inactive
29 | COc1cccc(CC(=O)N2CCc3nc(-c4ccccc4)c4c(c3C2)CO[C@@H](C)C4)c1 | inactive
30 | COCCN1C(=O)N[C@@H](c2cccs2)C(C(C)=O)=C1C | inactive
31 | CC[C@@H](C)CN1C(=O)N[C@@H](CCc2ccccc2)C(C(C)=O)=C1C | inactive
32 | CC#CCN1c2ccccc2[C@]23C[C@@H](C(=O)OC)N(S(=O)(=O)c4ccc(Br)cc4)C2=NC(C(=O)OC)=C(C(=O)OC)[C@H]13 | 1900 nM (active)
33 | COC(=O)CCC(=O)OC1(C)C(=O)C2=CN(Cc3ccc4c(c3)OCO4)C(c3ccc(OC)cc3)=CC2=C(Br)C1=O (stereo not given) | inactive
34 | CCN1C(=O)N[C@@H](c2cccc(C(F)(F)F)c2)[C@@H](C(=O)OC)[C@H]1C | inactive
35 | COC(=O)C1=C(C(=O)OC)[C@@H]2N(C)c3ccccc3[C@@]23C[C@@H](C(=O)OC)N(S(=O)(=O)c2ccc(Br)cc2)C3=N1 | 1690 nM (active)
36 | COCCN1C(=O)N[C@@H](c2cccc(C(F)(F)F)c2)[C@@H](C(=O)OC)[C@H]1C | inactive
37 | COC/C=C/C1=CC2=CC(=O)C(C)(OC(=O)c3cnc4ccccc4n3)C(=O)C2=CN1c1cccc(C#N)c1 (stereo not given) | inactive
38 | CC1(C)O[C@@H](C(O)(c2cc(F)c(F)c(F)c2)c2cc(F)c(F)c(F)c2)[C@H](C(O)(c2cc(F)c(F)c(F)c2)c2cc(F)c(F)c(F)c2)O1 | 379 nM (active)
39 | CCCCc1nc2c(c3c1C[C@H](C)OC3)CN(C(=O)NCc1ccco1)CC2 | inactive
40 | C[C@H]1Cc2c(-c3ccccc3)nc3c(c2CO1)CN(C(=O)c1ccco1)CC3 | inactive
